Experimental findings from paper PMC6212833 are described below.

In all, about 2,000 compounds were measured (“B-score”: median about -0.0024, highest 2% from about 4 on). The entries come from a sample that favours the highest values as a whole.

This test deals with Balamuthia mandrillaris (ATCC PRA-291) trophozoites, axenic culture. In words: primary screen, b score. To be noted: 20 µM. The protocol:
Screening of a clinically approved library of compounds, compiled by the Small Molecule Discovery Center (SMDC) at the UCSF, was completed at 20 µM in 0.2% DMSO. All 2,177 drugs in the library were stored as 10 mM stocks dissolved in 100% DMSO (Sigma-Aldrich) at −20°C. B. mandrillaris amoebae were resuspended in axenic medium and distributed into opaque 384-well plates (Corning) at a density of 3,000 amoebae per well using a BioMek NX liquid handler. Negative-control wells were treated with vehicle only (0.2% DMSO in axenic medium), and positive-control wells simulating total destruction of amoebae were seeded with amoeba lysate generated by 3 consecutive freeze-thaw cycles. Following 72 h of incubation, 30 µl of CellTiter Glo reagent (CTG; Promega) was added to each well. The luminescence was measured with a Promega GloMax-Multi+ plate reader at 2, 4, and 8 h after CTG addition. […] The B-score, representing a plate-based statistical approach for correcting row, column, and edge effects, was also calculated for each compound in the library (75).
Regarding `[N-]=[N+]=CC(=O)OC[C@H](N)C(=O)O`, the B-score came out at 4.05.
As for `CC(=O)O[C@H]1C[C@H](O[C@H]2[C@@H](O)C[C@H](O[C@H]3[C@@H](O)C[C@H](O[C@H]4CC[C@@]5(C)[C@H](CC[C@@H]6[C@@H]5C[C@@H](O)[C@]5(C)[C@@H](C7=CC(=O)OC7)CC[C@]65O)C4)O[C@@H]3C)O[C@@H]2C)O[C@H](C)[C@H]1O[C@@H]1O[C@H](CO)[C@@H](O)[C@H](O)[C@H]1O`, the figure is 0.168; as for `O=C1C[C@@H]2OCC=C3CN4CC[C@]56c7ccccc7N1[C@H]5[C@H]2[C@H]3C[C@H]46`, 0.0173; as for `CN1C[C@H](CNC(=O)OCc2ccccc2)C[C@@H]2c3cccc4c3c(cn4C)C[C@H]21`, -0.657.
On to `CC(C)C[C@H](CN)CC(=O)O`, for which the B-score stood at 1.41.
